Test results: PubChem BioAssay (NCI)
About 83,000 compounds went through this panel and 20% of them were active in at least one assay; those are over-represented in the sample as a whole.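 Results are percent growth after 48 hours of single-concentration exposure. 100 means growth as in untreated cells, lower positive values show inhibition; negative values down to -100 show cell death.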 Values without a mark were called inactive. Activity calls are given as the source filed them. The calls were made as follows: active = growth percent below 10; inactive = the rest.

Tested on: NCI-H522 lung
Experiment: NCI-60 one-dose screen, 48 h (100 = growth as untreated, 0 = no growth, -100 = all killed)
Details: 10 µM unless noted

With `Nc1ccc(CCCCc2ccccc2)c(Cl)c1` as the molecule, how does the growth read?
The growth was 71.1%.

Which growth does the source give for `Nc1ccc(S(=O)(=O)Nc2ccsc2-c2nc(-c3ccccc3)no2)cc1` here?
Its growth is 30.2%.

Which growth does the source give for `C=C(CNCCc1ccc(O)cc1)[C@@H]1CC[C@]2(COC3CCCCO3)CC[C@]3(C)[C@H](CC[C@@H]4[C@@]5(C)CCC(NCCO)C(C)(C)[C@@H]5CC[C@]43C)[C@@H]12` (some centres undefined) here?
The growth was -77.3% (active).

How did the growth turn out when `OC(COc1cccc2ccccc12)CN1CCN(c2ccccc2)CC1` (centres undefined) was run?
Its growth is 101%.

For `Cc1[nH]c(-c2nc3ccccc3[nH]2)c(C)c1C(=O)N1CCc2sccc2C1`, which growth is on record?
The growth was 77.1%.

With `CC(C)n1nc(C#Cc2cccc(NC(=O)c3cccc(C(F)(F)F)c3)c2)c2c(N)ncnc21` as the molecule, how does the growth read?
Its growth is -18.6% (active).

Which growth does the source give for `Cc1cc(NS(=O)(=O)c2ccccc2)c(OS(=O)(=O)c2ccccc2)cc1C` here?
Its growth is 97.4%.

For `OCCCCc1nccc2c1[nH]c1ccccc12`, which growth is on record?
Its growth is 117%.

For `C=C(C)[C@@H]1CC[C@]2(CNCCO)CC[C@]3(C)[C@H](CC[C@@H]4[C@@]5(C)CCC(N)[C@@](C)(CO)[C@@H]5CC[C@]43C)[C@@H]12` (some centres undefined), which growth is on record?
The growth was -77.2% (active).

With `OC(c1cccc(OCc2ccccc2)c1)c1nnc(-c2ccccc2)o1` (centres undefined) as the molecule, how does the growth read?
Its growth is 79.2%.

Which growth does the source give for `Cl.[Pt].[c-]1ccccc1-c1ccccn1.c1ccc(P(c2ccccc2)C([PH+](c2ccccc2)c2ccccc2)[PH+](c2ccccc2)c2ccccc2)cc1` here?
Its growth is 9.94% (active).

How did the growth turn out when `COc1cc2c(c(OC)c1OC)C(=O)/C(=C/c1cc(C)c(O)c(C)c1)S2` was run?
The growth was 14.6%.

Which growth does the source give for `O=C(Nc1ccccn1)[C@H](O)[C@@H](O)C(=O)N1CCOCC1` here?
Its growth is 102%.

For `CC(C)(C)N1CC(OC(N)=O)C1`, which growth is on record?
Its growth is 114%.

Which growth does the source give for `O=C(NC1CCOCC1)c1ccc2c(c1)CN(c1ncc(Cc3cccc(-n4cccn4)c3)s1)CC2` here?
Its growth is 38.8%.

For `CN1C[C@@H](c2ccc(Cl)cc2)[C@]2(NC(=S)N(c3ccc(F)c(Cl)c3)C2=O)[C@@]12C(=O)NC1C=CC(Cl)=C[C@H]12` (some centres undefined), which growth is on record?
Its growth is 43.2%.

Which growth does the source give for `CCCN1CCN(c2ccc3nc(-c4ccc5nc(-c6ccc(OCC)c(OCC)c6)[nH]c5c4)[nH]c3c2)CC1` here?
Its growth is -44.8% (active).

`NC(=S)c1csc(CCNC(=O)c2ccccc2)n1` was tested. Which growth did it give?
The growth was 106%.

With `CCN(CCO)CC(=O)c1cc(Cl)cc(Cl)c1Cl` as the molecule, how does the growth read?
The growth was 67.6%.

For `C=CC(=O)Nc1cccc(C)c1Nc1cc(-c2cccnc2Cc2c(C)c(OC)cc(OC)c2C)ncn1`, which growth is on record?
Its growth is -17.4% (active).

How did the growth turn out when `N#Cc1c(NC(=O)c2ccccc2I)sc2c1CCCC2` was run?
Its growth is 24.6%.

With `C#CC[C@H](N)C(=O)O` as the molecule, how does the growth read?
Its growth is 89.2% [20 µM].

For `COc1ccc(-n2ncn(CCCCCCn3cnn(-c4ccc(OC)cc4)c3=O)c2=O)cc1`, which growth is on record?
Its growth is 76.3%.

For `CC(C)OC(=O)OCOP(=O)(OCOC(=O)OC(C)C)C1CCCN(O)C1=O` (centres undefined), which growth is on record?
The growth was -6.81% (active).

`O=C(/C=C/C12c3ccccc3C(c3ccccc31)C1C(=O)N(c3ccc(Cl)cc3)C(=O)C12)c1ccccn1` (centres undefined) was tested. Which growth did it give?
Its growth is -6.34% (active).

Which growth does the source give for `Cc1ccc(S(=O)(=O)N(CC[C@@H]2C[C@H]2c2cc3ccccc3o2)C(=O)NC2CCCCC2)cc1` here?
The growth was 86%.

Which growth does the source give for `COc1cc2c(cc1OC)-c1ccc3cc4c(cc3c1N(CCCN1CCCCC1)C2)OCO4` here?
The growth was 41.6%.

With `COc1cc2cc(Oc3ccc(NC(=O)Nc4cc(C(F)(F)F)cc(C(F)(F)F)c4)cc3)c(C)nc2cc1OCCN1CCCCC1` as the molecule, how does the growth read?
Its growth is -53% (active).

How did the growth turn out when `CCN(CC)CCOC(=O)Nc1ccccc1Cl` was run?
Its growth is 68.9%.

With `COc1cc(CNC(=O)/C=C/C=C/c2ccc3c(c2)OCO3)ccc1OCc1cn(-c2ccc(Cl)c(Cl)c2)nn1` as the molecule, how does the growth read?
The growth was 5.67% (active).

How did the growth turn out when `N#C/C=C(\c1ccc([N+](=O)[O-])cc1)n1nnc2cc(Cl)c(Cl)cc21` was run?
Its growth is 2.18% (active).

`CNC(=O)c1c(NC(=O)c2ccc(C(C)(C)C)cc2)sc2c1CCC(=O)C2` was tested. Which growth did it give?
Its growth is -37% (active).

`CCCCOc1ccc(NC(=O)n2nc(N=NN(C)C)c3ccc(Cl)cc32)cc1` was tested. Which growth did it give?
The growth was 90.1%.

Which growth does the source give for `CC[C@@H](C[C@H](CCO)c1ccccc1)c1cc2ccccc2o1` here?
Its growth is 77.5%.

For `N=c1ccn2c(n1)OC1C(O)C(CO)OC12` (centres undefined), which growth is on record?
The growth was 35.9%.

`Cc1cc(N2CCCCC2)nc(N(CCNc2ccnc3cc(Cl)ccc23)Cc2ccccn2)n1` was tested. Which growth did it give?
Its growth is 56.3%.

`CCOc1ccc2nc(-c3cccc(OCC(=O)NC(C)C)c3)nc(Nc3ccc(-c4cn[nH]c4)cc3)c2c1` was tested. Which growth did it give?
Its growth is -25.3% (active).

Which growth does the source give for `C=C1C(=O)O[C@H]2[C@H]1CC/C(Cn1cc(CNCCc3c[nH]c4ccc(Cl)cc34)nn1)=C\CC[C@@]1(C)O[C@@H]21` here?
The growth was -91% (active).

With `CS(=O)(=O)c1ccc(-c2nc3cc(Cl)ccc3n2CC(=O)N/N=C/c2ccc(Cl)cc2)cc1` as the molecule, how does the growth read?
Its growth is 46%.
